RT RNaseH block = blocks HIV-1 RNase H cleavage of RNA/DNA duplex | hit rate 1.9% among 65,000 | RT-RNase H RNA/DNA duplex cleavage, fluorescence | inhibition, % at 10 µM | P04585; in the data active means inhibition above about 50%
Numbers stand for hits; i = inactive. This excerpt belongs to a sample that is enriched for hits.

SMILES	RT RNaseH block
CSc1nc2sc3c(c2c2nnnn12)CCC3	i
Cn1c(=O)n(C)c2cc(S(=O)(=O)O)ccc21	i
C=CCn1c(SCC(=O)NC(=O)NC2CCCC2)nnc1C1CCCCC1	i
COc1ccc(OC)c(-n2c(SCC(=O)Nc3cc(C)on3)nnc2-c2c[nH]c3ccccc23)c1	i
Cc1ccc(S(=O)(=O)NCCOC(=O)Nc2sc(=S)n(C)c2C)cc1	50
Cc1nn(Cc2ccccc2)c(N)c1-c1ccccc1	i
COC(=O)C1C(c2ccccc2)C(C(=O)N2CCOCC2)C1c1ccccc1 (stereo unspecified)	i
COc1ccc(Cc2nn3c(-c4cc(OC)c(OC)c(OC)c4)nnc3s2)cc1	54
CC(=O)n1c2ccccc2c2c1c1ccccc1n2C	57
O=C(CCN1C(=O)c2ccccc2C1=O)Nc1ccc(-c2cn3ccsc3n2)cc1	i
Cc1cc(C)n2c(SCC(=O)N3CCN(S(=O)(=O)c4ccc(Cl)cc4)CC3)nnc2n1	70
CCCn1c(=O)c(C(=O)NCc2ccncc2)c(O)c2ccccc21	i
COc1ccccc1-c1cc(C(=O)Nc2ccccc2SC)no1	i
CSc1nc2sc3c(c2c2nnnn12)CC(C)(C)OC3	i
COC(=O)CS(=O)(=O)c1ccc2c(c1)CC(=O)N2	i
Cc1cc(C)n2nc(C(=O)NCc3ccccc3)cc2n1	88
COc1ccc(C2CC(C(F)(F)F)n3ncc(C(=O)Nc4cccc(O)c4)c3N2)cc1OC (stereo unspecified)	i
O=C(Cn1cccc1C(=O)c1ccccc1)NCc1cccs1	i
CCCCCn1c(=O)c(C(=O)Nc2ccncc2)c(O)c2ccccc21	83
O=C(Nc1ccc2oc(-c3ccccc3Cl)nc2c1)c1ncn[nH]1	i
O=C(O)CCC1COc2ccccc2O1 (stereo unspecified)	i
COc1ccc(OCc2nn3c(-c4ccco4)nnc3s2)cc1	i
CCCn1c(=O)c(C(=O)Nc2ccncc2)c(O)c2ccccc21	i
CSC1=NCCN1C(=O)Cc1cccs1	i
CCN1CCN(C(c2cccs2)C(C)NC(=O)c2cccnc2)CC1 (stereo unspecified)	i
SMILES	RT RNaseH block
Cc1ccc2oc(=O)c3cc(C(=O)N4CCN(C(=O)c5ccco5)CC4)sc3c2c1	i
O=C(CN1CCCC1)Nc1ccc(-c2nc3cc(NC(=O)CN4CCCC4)ccc3o2)cc1	i
CC(=O)c1ccc(N2CCCCCC2)c(F)c1	i
Cc1cc(C(F)F)n2ncc(C(=O)NCc3ccccc3)c2n1	i
Clc1cccc(-c2nn3c(-c4ccncc4)nnc3s2)c1	i
NC(=O)c1c(NC(=O)CSc2nnc(-c3ccccc3)n2CC2CCCO2)sc2c1CCC2 (stereo unspecified)	i
Cc1ccc(-c2nn3c(C)nnc3s2)cc1NC(=O)c1ccc(-c2ccc(Cl)cc2Cl)o1	60
CN1C(=S)SC(C)(NO)C1(C)C (stereo unspecified)	51
CCS(=O)(=O)N1CCN(c2nc(-c3ccccc3)cs2)CC1	56
O=C(CSc1nnc(C2CC2)n1Cc1ccccc1)N1CCN(S(=O)(=O)c2ccccc2)CC1	i
Cc1ccc(C)c(N2C(=O)CN=C2Nc2ccccc2Cl)c1	i
Cc1ccsc1/C=c1\sc2ncnn2c1=O	i
CCOC(=O)Nc1sc(=S)n(C)c1C	i
Cc1cccc(NC(=O)N2CCC(NC(=O)c3ccccc3C)CC2)c1	i
C=CCOC(=O)C1C(=O)CC(C)(O)C(C(=O)OCC=C)C1c1ccc(OCC)cc1 (stereo unspecified)	i
Cc1ccc(-c2nn3c(C)nnc3s2)cc1NC(=O)c1ccc(-c2cccc(Cl)c2)o1	i
COc1cccc2cc(-c3nnc(SCC(=O)Nc4cc(C(F)(F)F)ccc4Cl)n3N)oc12	64
COc1ccc(CCC(=O)NC2=NCCS2)cc1OC	i
O=c1c2ccccc2sn1-c1ccc(S(=O)(=O)N2CCCCC2)cc1	95
COc1ccc(S(=O)(=O)Nc2ccc(S(=O)(=O)N3CCCCC3)cc2)cc1	i
Cc1ccc(C2/C(=C(/O)c3ccc(Br)cc3)C(=O)C(=O)N2Cc2ccco2)o1 (stereo unspecified)	i
Cc1ccc(-c2nnc(N3CCN(C(=O)CSc4ncn[nH]4)CC3)c3ccccc23)cc1	i
CCN1CCN(c2ncc(C(=O)Nc3ccccc3C(=O)OC)c3ccccc23)CC1	i
CC1CN(c2nc3c(c(=O)n(C)c(=O)n3C)n2Cc2c(F)cccc2Cl)CC(C)O1 (stereo unspecified)	i
CN(C)S(=O)(=O)c1ccc2c(c1)C(CC(=O)O)NC2=O (stereo unspecified)	i
SMILES	RT RNaseH block
O=C(Nc1sc2c(c1C(=O)O)CCC2)c1cccs1	i
Cc1cc(NC(=O)c2ccc3c(c2)C(=O)N(CCC(C)C)C3=O)no1	i
Cc1nnc(SCCn2c(N(C)Cc3ccccc3)nc3c2c(=O)[nH]c(=O)n3C)s1	i
Cc1ccc(/C=c2\sc3nc(-c4ccccc4Br)nn3c2=O)o1	51
COc1cc(-c2nnc3sc(Cc4ccccc4)nn23)cc(OC)c1OC	i
Cc1cc(NC(=O)CSc2ncnc3sc4c(c23)CCC(C)C4)no1 (stereo unspecified)	84
c1coc(-c2nnc3sc(Cc4cccs4)nn23)c1	50
O=C(CN(C(=O)c1cc2c(s1)CCC2)C1CCCC1)NCc1cccs1	i
Cc1occc1-c1nnc(SCC(=O)c2ccc(F)cc2)o1	i
O=c1[nH]c2ccccc2n1CCCN1CCN(C(c2ccccc2)c2ccccc2)CC1	i
NC(=O)c1c(NC(=O)c2cccs2)sc2c1CCCCCC2	57
COC(=O)c1ccc(NC(=O)NS(=O)(=O)c2ccc(C)cc2)cc1	i
CN(C)C(CNC(=O)c1cccnc1Sc1ccccc1)c1ccco1 (stereo unspecified)	i
Cc1ccc(-c2csc3nnc(SCC(=O)Nc4cccc(C)n4)n23)cc1	i
O=C(CSc1nnc(NCc2ccccc2)s1)c1ccco1	i
CCOc1cccc(-c2nnc3sc(C4CCCCC4)nn23)c1	59
CC1CCC(NC(=O)C2c3ccccc3C(=O)N2CCCN2CCOCC2)CC1 (stereo unspecified)	i
Clc1cccc(-c2nnc3sc(-c4ccc5c(c4)OCO5)nn23)c1	75
O=C1CN(C(=O)CCCc2c[nH]c3ccccc23)c2ccccc2N1	i
O=C1c2ccccc2C(=O)N1c1ccc(S(=O)(=O)N2CCN(c3ccccc3)CC2)cc1	i
Cc1noc(C)c1S(=O)(=O)N1CCCC(C(=O)N2CCc3ccccc3C2)C1 (stereo unspecified)	i
NC(=O)c1c(NC(=O)C2CCCO2)sc2c1CCC2 (stereo unspecified)	i
CSc1nc2c(cnn2-c2ccc(C)c(C)c2)c(=O)[nH]1	i
Clc1ccc(-c2nnc3sc(Cc4cccs4)nn23)c(Cl)c1	i
CNC(=O)ON(C(=O)NC)C1N(C)C(=S)SC1(C)C (stereo unspecified)	i
SMILES	RT RNaseH block
Cc1cc(C(=O)Nc2sc3c(c2C#N)CCCC3)no1	i
CCCCSc1nc2c(cnn2-c2ccc(F)cc2)c(=O)[nH]1	i
Cc1ccc(C(=O)OCc2cn3ccccc3n2)cc1	i
COc1ccc(N(CC(=O)NC2CCCC2)C(=O)c2ccc(N3CCCCC3)nc2)cc1	i
CCOP(=O)(c1ccc(N(C)C)cc1)C(O)c1ccc(Cl)cc1 (stereo unspecified)	i
CN(C)C(CNC(=O)CN1C(=O)NC2(CCc3ccccc32)C1=O)c1ccco1 (stereo unspecified)	i
Cc1c(-c2cccs2)[n+](=O)c2c(n1[O-])CCCC2	i
COC(=O)c1ccc(Nc2ncnc3c2cnn3-c2cccc(C)c2)cc1	60
Cc1cc(C(F)(F)F)nn1CCCNC(=O)c1cnccn1	i
CCn1c(N)c(C(=O)NC)sc1=S	i
Cc1ccc2cc(C#N)c(NCCCNC(=O)C3CCCO3)nc2c1 (stereo unspecified)	i

Screening results from PubChem BioAssay.
